Hit rate of the full screen: of about 5,500 compounds, about 2,000 (36%) were called active. Another 18% or so got no clear call; they are omitted. Rule as the data show it: active = normalized growth mostly below about 0.91 (no sharp cut-off); inconclusive = no clear call, values can overlap the other calls; inactive = mostly above about 0.92. The list shows a part of the results.
Experiment: chemical genetic growth profiling, strain panel (AID 1159580);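 also: tested at 20 µM; growth read once vehicle control cultures reached saturation at 30 °C; 1 = growth at the plate median or of vehicle wells; lower values mean less growth of the strain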
Conditions: growth OD

Measured: normalized growth

NS(=O)(=O)c1ccc(-n2ncc3ccccc3c2=O)cc1
inactive: S. cerevisiae deletion strains, locus YAL013W, strain DEP1, hits give low values 1.02 | S. cerevisiae deletion strains, locus YBR229C, strain ROT2, hits give low values 1.01 | S. cerevisiae deletion strains, locus YCL061C, strain MRC1, hits give low values 1.01 | S. cerevisiae deletion strains, locus YDL101C, strain DUN1, hits give low values 1.04 | S. cerevisiae deletion strains, locus YDL134C, strain PPH21, hits give low values 1.02 | S. cerevisiae deletion strains, locus YDR150W, strain NUM1, hits give low values 0.989 | S. cerevisiae deletion strains, locus YEL061C, strain CIN8, hits give low values 0.987 | S. cerevisiae deletion strains, locus YGR078C, strain PAC10, hits give low values 1.02 | S. cerevisiae deletion strains, locus YHR030C, strain SLT2, hits give low values 1.05 | S. cerevisiae deletion strains, locus YHR087W, strain rtc3, hits give low values 1 | S. cerevisiae deletion strains, locus YJR043C, strain POL32, hits give low values 1.01 | S. cerevisiae deletion strains, locus YJR075W, strain HOC1, hits give low values 1.02 | S. cerevisiae deletion strains, locus YKL190W, strain CNB1, hits give low values 1 | S. cerevisiae deletion strains, locus YLR039C, strain RIC1, hits give low values 1.01 | S. cerevisiae deletion strains, locus YLR058C, strain SHM2 (second series), hits give low values 0.994 | S. cerevisiae deletion strains, locus YLR085C, strain ARP6, hits give low values 0.984 | S. cerevisiae deletion strains, locus YLR262C, strain YPT6, hits give low values 1.06 | S. cerevisiae deletion strains, locus YML094W, strain GIM5, hits give low values 0.986 | S. cerevisiae deletion strains, locus YMR219W, strain ESC1, hits give low values 1 | S. cerevisiae deletion strains, locus YMR263W, strain SAP30, hits give low values 1.01 | S. cerevisiae deletion strains, locus YMR307W, strain GAS1, hits give low values 0.981 | S. cerevisiae deletion strains, locus YNL153C, strain GIM3, hits give low values 0.996 | S. cerevisiae deletion strains, locus YNL298W, strain CLA4 (second series), hits give low values 1.01 | S. cerevisiae deletion strains, locus YNL322C, strain KRE1, hits give low values 1.01 | S. cerevisiae deletion strains, locus YNR030W, strain Alg12, hits give low values 1.01 | S. cerevisiae deletion strains, locus YPL055C, strain LGE1, hits give low values 1.02 | S. cerevisiae deletion strains, locus YPL241C, strain CIN2, hits give low values 1.03 | S. cerevisiae deletion strains, locus YPR135W, strain CTF4, hits give low values 1.06 | S. cerevisiae strains, strain wild type, hits give low values 1.01
